Measurements published in PubChem BioAssay AID686978 (National Center for Advancing Translational Sciences (NCATS), 2013).
About 64,000 (15%) of roughly 420,000 compounds were called active. Not shown: some 27% with an inconclusive outcome. Calls follow the shape of the dose curve; as a rule, active = well fitted inhibition curve with a large enough effect; inconclusive = small, poorly fitted or top-dose-only effect; inactive = flat fitted curve, though single readings scatter. Not all results are given here. Where a call stands in place of a potency, no number is given.

Test: qHTS for Inhibitors of human tyrosyl-DNA phosphodiesterase 1 (TDP1): qHTS in cells in absence of CPT; also: nearly all actives have a fitted effect of over 55% in size
Settings: DT40 Tdp1-/- hTDP1 cells, no CPT, ATP luminescence, 48 h; activity change, negative = growth inhibition: at 46.2 µM (top of the series)
From the text: Human tyrosyl-DNA phosphodiesterase 1 (TDP1) is a novel repair gene, and we propose to use it as a new target for anticancer drug development. TDP1 is not an essential protein, but under treatment with topoisomerase I poison (camptothecin: CPT), TDP1 works as a critical factor for cell survival. To directly identify novel TDP1 inhibitors active in a cellular environment, we have knocked-out the Tdp1 gene in chicken DT40 cells (Tdp1-/-) and generated a complemented counterpart cells that contains a stable transfection of the human TDP1 gene (Tdp1-/-;hTDP1 cells). For the primary screen, Tdp1-/-;hTDP1 cells will be exposed to small molecules in the presence or absence of CPT, and their growth kinetics will be evaluated after 48 hours by measuring ATP activity. […] The hit compounds will then be evaluated in the presence or absence of CPT using Tdp1-/- cells. […] In tertiary assays, biochemical gel-based assays will be used to assess whether the hit compounds specifically target TDP1.
To this end, we have screened this cell line against the MLSMR in two primary screens. In one screen we add CPT and in the other we screen in the absence of CPT; this AID represents the screen where CPT was absent.
NIH Chemical Genomics Center [NCGC]
NIH Molecular Libraries Probe Centers Network [MLPCN]
Assay Submitter (PI): Yves Pommier, NCI
DT40-hTDP1 cells without 20 nM Camptothecin (add 20 microL of DMSO in 1 L of cell culture medium) were dispensed at 400 cells/5microL/well in tissue culture treated 1536-well white wall/solid bottom assay plates (Greiner Bio-One North America, NC, U.S.A.) using a Multidrop Combi 8 channel dispenser (Thermo Fisher, Waltham, MA, USA). 23 nL compounds and controls were transferred using the pin tool (Kalypsys, San Diego, CA, USA) to the assay plates. The assay plates were then incubated at 37 masculineC for a minimum 48 hr. Three microL of Cell Titer Glo solution was added to the plates and incubated at RT in dark for 30 min. Luminescence was read using ViewLux (Perkin Elmer) with 1 sec exposure slow speed, high gain and 2x binning.
Potency is read from the fitted curve at half-maximal effect.

SMILES | Potency
COc1ccc(-c2onc(C)c2C)cc1S(=O)(=O)NCC1CCN(Cc2cccc(F)c2)CC1 | 25.9 µM (active)
CCc1cccc(CC)c1NC(=O)COc1ccccc1C(=O)c1cc(C#N)c(=O)n(C2CCCCC2)c1 | 16.4 µM (active)
O=C(NC(=S)Nc1ccc(S(=O)(=O)N2CCOCC2)cc1)c1ccccc1[N+](=O)[O-] | inactive
Cc1nnc(SCC(=O)NC(=O)NC2CCCC2)n1N | inactive
O=C(COC(=O)c1ccccn1)Nc1cccc2ccccc12 | inactive
CCOC(=O)C1CCN(C(=O)Nc2cccc(OC)c2)CC1 | inactive
CC(C)CNC(=O)C(=O)NCc1ccccc1 | inactive
O=C(/C=C/c1ccco1)Nc1cccc(-c2nc3ccccc3[nH]2)c1 | 23.1 µM (active)
COC(=O)[C@@H]1C[C@@]2(O)[C@H](O)[C@H](O)[C@H](O)C[C@H]2N1Cc1ccc(C(C)(C)C)cc1 | inactive
O=C(OCc1ccccc1F)c1ccc2c(c1)OCCO2 | inactive
O=C(CNC(=O)c1n[nH]c2ccccc12)Nc1cc(Cl)ccc1Cl | inactive
C[C@H]1Cn2cnc(C(=O)N[C@H](C)c3ccccc3)c2C(=O)N1 | inactive
CCOC(=O)C1CCN(C(=O)Cn2nc(C)c3c(C)n(-c4ccccc4)nc3c2=O)CC1 | inactive
COc1ccc(CCNC2=C(Cl)C(=O)N(Cc3ccccc3)C2=O)cc1OC | 20.6 µM (active)
Cc1ccc(NC(=O)CN(C)C(=O)COC(=O)c2nccnc2N)cc1 | inactive
O=C(Nc1ccc(S(=O)(=O)Nc2ncccn2)cc1)c1cncc(Br)c1 | inactive
CCOC(=O)C1C(=O)NC(N2CCN(c3ccccc3)CC2)=NC1c1ccco1 (centres undefined) | inactive
CC1(C)CC(=O)NC=C(c2ccccc2)C1 | inactive
CCOC(=O)c1sc(=S)n2c1[nH]c(=O)c1ccc(C(=O)OC)cc12 | 5.8 µM (active)
CC(C)(C)n1nnnc1C(c1ccc(Cl)cc1)N1CCSCC1 (centres undefined) | inactive
CCCN(CCC)c1ccc(C(O)c2nnc(-c3ccccc3)o2)cc1 (centres undefined) | inactive
N[C@@H](Cc1ccccc1)C(=O)N1CCC(C(=O)NCC(=O)Nc2ccc(F)cc2)CC1 | inactive
Cc1ccc(C(C)C)c(OCCSc2nc3ccccc3n2CC(=O)O)c1 | inactive
Cc1ccc(S(=O)(=O)N2CCC3(CC2)OCCO3)c(C)c1 | inactive
Cc1nn(CC(=O)NC2CCCCC2)c(=O)c2cccn12 | inactive
Cc1nn(-c2ncccn2)c2c1C(=O)CC(C)(C)C2Br (centres undefined) | 20.6 µM (active)

SMILES | Potency
CC(C)NC(=O)N1CCN(c2ccncc2S(=O)(=O)N2CCCCC2)CC1 | inactive
CC(=O)Nc1ccc(S(=O)(=O)Oc2ccc(Br)cc2C(=S)N2CCOCC2)cc1 | inactive
N#Cc1nc(COc2ccc(-c3ccccc3)cc2)oc1NCc1cccnc1 | 25.9 µM (active)
CCCc1nnc(NC(=O)CCC(=O)N2CCN(S(=O)(=O)c3ccc(OC)cc3)CC2)s1 | inactive
CCCCN(CC)C(=O)c1ccc2c(c1)OCO2 | inactive
Cc1nnc(SCC2=C(C(=O)O)N3C(=O)C(NC(=O)Cn4nc(C)c(Cl)c4C)C3SC2)s1 (centres undefined) | inactive
CS(=O)(=O)c1cccc(-c2ccc3nncn3c2)c1 | inactive
O=C(NC1CCCC1)C1CC(=O)N(c2ccc(F)cc2)C1 (centres undefined) | inactive
CCNC(=O)Cn1nc(C)n2c(cc3c(OC)cccc32)c1=O | inactive
COc1ccc(C)cc1N(CC(=O)NC(C)c1ccccc1)S(C)(=O)=O (centres undefined) | inactive
COCCn1c(SCc2nc3cc(OC)c(OC)cc3c(=O)[nH]2)nnc1-c1ccncc1 | inactive
COCCn1nnnc1C(c1cc2ccc(OC)cc2[nH]c1=O)N1CCc2ccccc2C1 (centres undefined) | inactive
C=CCC(NCc1ccco1)c1ccc(OC)cc1 (centres undefined) | inactive
O=C(c1ccc2c(c1)N(Cc1ccccc1F)C(=O)c1ccccc1S2(=O)=O)N1CCOCC1 | inactive
CC12CN3CC(C)(CN(C1)C3c1ccc(Cl)cc1Cl)C2=O (centres undefined) | inactive
OCC[C@H]1C[C@@H](O)[C@H](O)[C@]2(OCCCc3ccccc32)O1 | inactive
O=C(Nc1ccccc1Cl)N1CCN(c2ccc3nncn3n2)CC1 | inactive
COc1cc(OC)cc(C(=O)NCC(=O)OCC(=O)NC(C)CCc2ccccc2)c1 (centres undefined) | inactive
O=C(O)c1ccccc1/C=N/Nc1ccc(S(=O)(=O)Nc2ccc(Cl)cc2)cc1[N+](=O)[O-] | inactive
Cc1c(NC(=O)C(=O)N/N=C/c2cccs2)c(=O)n(-c2ccccc2)n1C | inactive
CCN1CCN(C(=O)CN(C)S(=O)(=O)c2ccc(OC)cc2)CC1 | inactive
COc1ccccc1CNC(=O)CCCCn1c(=O)c2ccccc2n(CC(=O)Nc2cc(Cl)ccc2C)c1=O | 10.3 µM (active)
CC(=O)c1ccc(S(=O)(=O)NCc2nnnn2-c2ccccc2)cc1 | inactive
Cc1[nH]c2ccccc2c1C(=O)CSCC(=O)O | inactive
CC(=O)C1=C(C)NC(=O)NC1c1ccc2c(c1)OCO2 (centres undefined) | inactive
O=C(Nc1cc(Cl)ccc1N1CCOCC1)c1ccc(N2CCCC2=O)cc1 | inactive

SMILES | Potency
O=C(NCc1ccc2c(c1)OCO2)c1c(-c2ccsc2)sc2ccccc12 | 14.6 µM (active)
COC(=O)c1sc(NC(=O)c2csc3c2CCCC3)nc1C | 23.1 µM (active)
COCc1cc(C)nc2sc3c(=O)n(-c4cccc5ccccc45)nnc3c12 | inactive
O=C(NC1CCN(C(=S)NCc2ccco2)CC1)c1ccc(F)cc1 | inactive
O=C(CCN1CCN(C/C=C/c2ccccc2)CC1)Nc1cccc(F)c1 | inactive
COc1ccccc1N1CC(C(=O)NCCN2C(=O)S/C(=C\c3cccnc3)C2=O)CC1=O (centres undefined) | inactive
CCOC(=O)c1c(S(=O)(=O)Nc2ccc(CN3CCC(C)CC3)cc2)c(C)n(C)c1C | inactive
O=C(CN1C(=O)/C(=C\c2ccccc2F)SC1=S)Nc1nc2ccccc2s1 | inactive
Cc1ccc(NS(=O)(=O)c2cn(C)c(=O)n(C)c2=O)c(C)c1 | inactive
CC1Cc2ccccc2N1CC(=O)Nc1ccc(S(N)(=O)=O)cc1 (centres undefined) | inactive
O=c1oc2ccccc2c(=O)c2ccccc12 | inactive
CCOc1ccc2nc(N(CCN(C)C)C(=O)c3ccc4ccccc4c3)sc2c1 | inactive
COCCNC(=O)C1CCN(S(=O)(=O)c2ccc3c(c2)OCCO3)CC1 | inactive
COc1cccc(CNC(=O)c2cccnc2Sc2ccc(Cl)cc2)c1 | inactive
CN(Cc1ccco1)c1cc(-c2ccccc2C(F)(F)F)ncn1 | inactive
Cc1n[nH]c(=O)n1-c1ccc(Oc2ccccc2)cc1 | inactive
C[C@H](CO)N1C[C@H](C)[C@@H](CN(C)S(=O)(=O)c2ccc(Oc3ccccc3)cc2)OCc2cn(nn2)CCCC1=O | inactive
COCCn1c(SC(C)C(=O)NC2CC2)nnc1-c1cccc(C)c1 (centres undefined) | inactive
Cc1ccc(-c2cc(N)on2)cc1 | inactive
CCN(CC)c1nc(-c2ccccc2)cc(C(F)(F)F)c1C#N | inactive
Cc1ccc(S(=O)(=O)n2cnc3ccccc32)c(C)c1 | inactive
CC(=O)c1ccc2c(ccc3ccccc32)c1 | inactive
Cc1cc2nc(-c3ccc(NC(=O)c4cc5ccccc5o4)cc3)oc2cc1C | inactive
Cc1ccccc1CNC(=O)CSc1nnc(C)c2c(C)n(-c3ccccc3)nc12 | inactive
Cc1cccc(NC(=S)N2CCC(C(=O)c3ccc(F)cc3)CC2)c1 | 13 µM (active)
COc1cccc(CN2CCNC(=O)C2CC(=O)N(C)CCc2ccccn2)c1 (centres undefined) | inactive

SMILES | Potency
Cn1cccc1C(=O)N1CCC2(CC1)CN(c1cccc(-c3ccccc3)c1)C2 | 16.4 µM (active)
O=C(NCCc1ccc2c(c1)OCCO2)c1cc2ccccc2o1 | 20.6 µM (active)
CN(C)c1ccc(CN2CCOc3ccc(CN4CCC(O)(c5cccnc5)CC4)cc3C2)cc1 | 16.4 µM (active)
COc1cc(/C=C/CNC[C@H]2O[C@@H](n3cnc(C(N)=O)n3)[C@H](O)[C@@H]2O)ccc1O | inactive
N#C/C(=C\c1ccccc1F)c1nc2ccccc2c(=O)[nH]1 | inactive
N#C/C(=C1/CCCN1)c1ccccn1 | inactive
CSc1ccc(S(=O)(=O)NC2CCCCC2)cc1 | inactive
COc1ccccc1OCC(=O)OCn1c(SC)nnc(C)c1=O | inactive
COC(=O)C(Cc1c[nH]c2ccccc12)NC(=O)CCNC(=O)c1ccco1 (centres undefined) | inactive
N#CC1(NC(=O)COC(=O)CCN=C2NS(=O)(=O)c3ccccc32)CCCCC1 | inactive
O=C1c2ccccc2C(=O)C1c1ccccc1 | inactive
COc1ccc(-c2n[nH]c(C)c2-c2ccccc2OC)c(O)c1 | 20.6 µM (active)
Cc1ccc(N(Cc2ccc(C(=O)Nc3ccccc3C(=O)NCc3ccco3)cc2)S(C)(=O)=O)cc1C | 18.4 µM (active)
Cc1nn(Cc2ccccc2)c(C)c1NS(=O)(=O)c1ccccc1 | inactive
CC1=CC=CN2C1=NC(=O)CC2(C)C(=O)N(CC(=O)NC1CCCC1)c1ccccc1C (centres undefined) | inactive
COc1cccc(Cn2c(SCc3ccc(C(=O)N4CCC(C)CC4)cc3)nc3ccncc32)c1 | 20.6 µM (active)
CO/N=C(\C(=O)N[C@@H]1C(=O)N2C(C(=O)O)=C(COC(C)=O)CS[C@H]12)c1csc(N)n1 (stereo in doubt) | inactive
COc1ccc(/C=C/c2ccccn2)cc1OC | 12.6 µM (active)
COc1ccc(-c2nc(CN3CCC(C(=O)NCc4ccccc4)CC3)c(C)o2)cc1OC | inactive
CSc1ccccc1C(=O)OCC(=O)N1CCN(C(C)=O)CC1 | inactive
CNC(=O)c1ccc2nc(NC(C)=O)sc2c1 | inactive
Cc1nc2ccccc2c(-c2ccccc2)c1C(=O)c1ccccc1 | inactive
COCC(C)NCc1cc(Br)ccc1OC (centres undefined) | inactive
COC(=O)CCc1sc(Nc2ccc(Br)cc2)nc1-c1ccc(OC)cc1 | 13 µM (active)
CCCCc1ccc(NC(=S)NCCCN2CCOCC2)cc1 | inactive
CSCCC(NC(=O)C1CCC(C)CC1)C(=O)NCc1ccco1 (centres undefined) | inactive
